Among the data in PubChem BioAssay (EPA / NIEHS) are outcome and AC50 values, retold here.

Activity calls are given as the source filed them. How the source made its calls: active means hit-call score of the fitted dose curve at least 0.9, where 1 is the maximum; inactive means score below 0.9.

Sequence of Cytochrome P450 3A4 (Homo sapiens) (P08684 whole entry, looked up): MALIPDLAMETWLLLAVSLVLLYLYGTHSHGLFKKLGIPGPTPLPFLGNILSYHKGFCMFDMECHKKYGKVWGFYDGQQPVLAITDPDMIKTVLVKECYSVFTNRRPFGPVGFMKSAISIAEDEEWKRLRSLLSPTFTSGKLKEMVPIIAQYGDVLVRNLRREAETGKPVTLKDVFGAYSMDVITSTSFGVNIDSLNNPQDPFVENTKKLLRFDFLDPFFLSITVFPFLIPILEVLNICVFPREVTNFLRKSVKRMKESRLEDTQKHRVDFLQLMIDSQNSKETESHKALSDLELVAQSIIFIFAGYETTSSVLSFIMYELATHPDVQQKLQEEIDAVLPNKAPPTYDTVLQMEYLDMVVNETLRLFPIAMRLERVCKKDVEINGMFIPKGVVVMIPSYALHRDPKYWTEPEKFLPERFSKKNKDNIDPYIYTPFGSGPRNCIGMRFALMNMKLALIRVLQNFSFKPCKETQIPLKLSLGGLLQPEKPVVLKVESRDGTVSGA

Read-out in one assay: Cytochrome P450 3A4 (Homo sapiens) (UniProt P08684)
Nature of the assay: LTEA_HepaRG_CYP3A4: Life Technologies and Expression Analysis (LTEA) Assay for CYP3A4 using HepaRG (AID 2283487). To be noted: mRNA level, 48 h; actives raise or lower the signal. The essentials:
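HepaRG, 48 h exposure, 8-pt CRC from 100 uM (half-log), 0.5% DMSO, duplicates; serum-free induction medium. Readout: CYP3A4 mRNA, qRT-PCR, ACTB/GAPDH/POLR2A normalization. Bidirectional fit vs DMSO.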
Consider `Nc1cccc(N)c1`, for which the compound was classed as inactive.
Take `CCCC(=O)OCC`: the outcome was inactive.
Same read-out and setting: next, `COc1ccc(/C=C/S(=O)(=O)NC(=O)c2ccc(C)cc2Cl)cc1`: “inactive”; `Nc1ccc(Nc2ccccc2)cc1`: “inactive”; `COc1ccc2sc(C(=O)Nc3nnn[nH]3)c(OC(C)C)c2c1`: “inactive”.
By AC50 is commonly meant the midpoint of the concentration-response curve, whichever way the signal moves. Take `O=C(OC[C@H]1O[C@@H](OC(=O)c2cc(O)c(O)c(OC(=O)c3cc(O)c(O)c(O)c3)c2)[C@H](OC(=O)c2cc(O)c(O)c(OC(=O)c3cc(O)c(O)c(O)c3)c2)[C@@H](OC(=O)c2cc(O)c(O)c(OC(=O)c3cc(O)c(O)c(O)c3)c2)[C@@H]1OC(=O)c1cc(O)c(O)c(OC(=O)c2cc(O)c(O)c(O)c2)c1)c1cc(O)c(O)c(OC(=O)c2cc(O)c(O)c(O)c2)c1`: the AC50 was 11.3 µM (active).
For the compound `O=C1CCC(N2C(=O)c3ccccc3C2=O)C(=O)N1` (stereo not drawn), the compound was classed as inactive.
As for `COCCOc1cc2cc(C(=O)NC3CCN(C(C)C)CC3)n(CC(=O)Nc3ccc(Cl)cn3)c2cn1`, the AC50 is 45 µM (active).
Consider `CC(O)CN(CCN(CC(C)O)CC(C)O)CC(C)O` (stereo not drawn), for which the result was inactive.
As to `C[C@](N)(Cc1ccc(O)c(O)c1)C(=O)O`, the result was inactive.
In the case of `O=C(O)c1cccc(N(Cc2cccnc2)c2ccc(OC(F)F)c(OC(F)F)c2)c1`, the concentration at half-maximal activity (AC50) was 43.5 µM (active).
Consider `O=C(O)CCN(C1(C(=O)NO)CCCC1)S(=O)(=O)c1ccc(Oc2ccc(F)cc2)cc1`, for which the AC50 was 22.8 µM (active).
Take `CC[C@H]1CC[C@H](NCc2cc3c(cc2OC)[C@H]2C[C@H]2C(=O)N3C)[C@H](c2ccccc2)N1`: the AC50 is 14.2 µM (active).
In the case of `C1N2CN3CN1CN(C2)C3`, the compound was called inactive.
Consider `CCOCCO`, for which the outcome was inactive.
On to `Nc1nc2ncc(CNc3ccc(C(=O)N[C@@H](CCC(=O)O)C(=O)O)cc3)nc2c(=O)[nH]1`, for which the compound was called inactive.
As to `CC(C)CCCCCCCOC(=O)CCCCC(=O)OCCCCCCCC(C)C`, the call was inactive.
For `Fc1ccccc1[C@@H](F)COC1CCC(Nc2ncnc3[nH]ncc23)CC1` (stereo partly drawn), the concentration at half-maximal activity (AC50) was 35.6 µM (active).
On to `COC(=O)c1ccccc1O`, for which the outcome was inactive.
With `O=C(O)CC(O)C(=O)O` (stereo not drawn), the call was inactive.
Take `COC(=O)c1c(Cl)c(Cl)c(C(=O)OC)c(Cl)c1Cl`: the outcome was inactive.
As to `CC(C)=CCCC(C)CCO` (stereo not drawn), the compound was called inactive.
With `O=P(OC(CCl)CCl)(OC(CCl)CCl)OC(CCl)CCl`, the half-maximal activity concentration (AC50) was 88.5 µM (active).
As to `CC(C)CCO`, the compound was called inactive.
For `O=c1[nH]c2ccc(S(=O)CCN3CCC(Cc4ccc(F)cc4)CC3)cc2o1` (stereo not drawn), the AC50 is 12.5 µM (active).
On to `On1ccccc1=S`, for which the call was inactive.
For `C1=CCCC=CCCC=CCC1`, the call was inactive.
On to `CCCCCCCCCCCCc1ccccc1`, for which the outcome was inactive.
Consider `CCCCCCCCCCCCCCCO`, for which the result was inactive.

Read-out in another assay: DNA damage-inducible transcript 3 (DDIT3), DDIT3 (gene 1649)
Nature of the assay: LTEA_HepaRG_DDIT3: Life Technologies and Expression Analysis (LTEA) Assay for DNA damage-inducible transcript 3 (DDIT3) using HepaRG (AID 2283488). To be noted: mRNA level, 48 h; actives raise or lower the signal. The essentials:
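Eight-point concentration-response (100 uM highest, half-log dilutions) in HepaRG, 48 h, duplicate wells. Endpoint: qRT-PCR mRNA, normalized (ACTB, GAPDH, POLR2A), bidirectional fitting with DMSO as baseline.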
Take `Nc1cccc(N)c1`: the outcome was inactive.
`CCCC(=O)OCC`: the outcome was inactive.
For the compound `COc1ccc(/C=C/S(=O)(=O)NC(=O)c2ccc(C)cc2Cl)cc1`, the call was inactive.
Turning to `Nc1ccc(Nc2ccccc2)cc1`, the result was inactive.
In the case of `COc1ccc2sc(C(=O)Nc3nnn[nH]3)c(OC(C)C)c2c1`, the AC50 was 13.2 µM (active).
`O=C(OC[C@H]1O[C@@H](OC(=O)c2cc(O)c(O)c(OC(=O)c3cc(O)c(O)c(O)c3)c2)[C@H](OC(=O)c2cc(O)c(O)c(OC(=O)c3cc(O)c(O)c(O)c3)c2)[C@@H](OC(=O)c2cc(O)c(O)c(OC(=O)c3cc(O)c(O)c(O)c3)c2)[C@@H]1OC(=O)c1cc(O)c(O)c(OC(=O)c2cc(O)c(O)c(O)c2)c1)c1cc(O)c(O)c(OC(=O)c2cc(O)c(O)c(O)c2)c1`: the AC50 was 4.58 µM (active).
For the compound `O=C1CCC(N2C(=O)c3ccccc3C2=O)C(=O)N1` (stereo not drawn), the call was inactive.
As to `COCCOc1cc2cc(C(=O)NC3CCN(C(C)C)CC3)n(CC(=O)Nc3ccc(Cl)cn3)c2cn1`, the outcome was inactive.
Same read-out and setting: next, `CC(O)CN(CCN(CC(C)O)CC(C)O)CC(C)O` (stereo not drawn): “inactive”; `C[C@](N)(Cc1ccc(O)c(O)c1)C(=O)O`: “inactive”.
The same measure, in the same setting: next, `O=C(O)c1cccc(N(Cc2cccnc2)c2ccc(OC(F)F)c(OC(F)F)c2)c1`: “inactive”; `O=C(O)CCN(C1(C(=O)NO)CCCC1)S(=O)(=O)c1ccc(Oc2ccc(F)cc2)cc1`: “inactive”.
Regarding `CC[C@H]1CC[C@H](NCc2cc3c(cc2OC)[C@H]2C[C@H]2C(=O)N3C)[C@H](c2ccccc2)N1`, the AC50 was 50 µM (active).
Consider `C1N2CN3CN1CN(C2)C3`, for which the compound was called inactive.
As to `CCOCCO`, the compound was called inactive.
For the compound `Nc1nc2ncc(CNc3ccc(C(=O)N[C@@H](CCC(=O)O)C(=O)O)cc3)nc2c(=O)[nH]1`, the call was inactive.
Take `CC(C)CCCCCCCOC(=O)CCCCC(=O)OCCCCCCCC(C)C`: the result was inactive.
Consider `Fc1ccccc1[C@@H](F)COC1CCC(Nc2ncnc3[nH]ncc23)CC1` (stereo partly drawn), for which the AC50 was 28.9 µM (active).
For the compound `COC(=O)c1ccccc1O`, the compound was called inactive.
Take `O=C(O)CC(O)C(=O)O` (stereo not drawn): the result was inactive.
Take `COC(=O)c1c(Cl)c(Cl)c(C(=O)OC)c(Cl)c1Cl`: the compound was classed as inactive.
On the same count and under the same terms, the value for `CC(C)=CCCC(C)CCO` (stereo not drawn) was “inactive”.
As for `O=P(OC(CCl)CCl)(OC(CCl)CCl)OC(CCl)CCl`, the AC50 is 79.1 µM (active).
Take `CC(C)CCO`: the result was inactive.
`O=c1[nH]c2ccc(S(=O)CCN3CCC(Cc4ccc(F)cc4)CC3)cc2o1` (stereo not drawn): the AC50 is 50 µM (active).
In the case of `On1ccccc1=S`, the result was inactive.
The same measure, in the same setting: the value for `C1=CCCC=CCCC=CCC1` was “inactive”.
`CCCCCCCCCCCCc1ccccc1`: the compound was classed as inactive.
Still for that read-out and setting: next, `CCCCCCCCCCCCCCCO`: “inactive”.
